In PubChem BioAssay (Tox21):
Results filed as inconclusive are left out. Calls of active or inactive are those of the source. Unless noted, the call rests on the fitted dose curve; in most records, active means well fitted curve in the direction sought with a large enough effect in the repeat runs; inconclusive means weak or mixed curves; inactive means no such curve, though single readings can be large; an effect the other way counts as inactive or inconclusive.

Experiments:
[1] = qHTS RealTime-Glo MT Cell Viability Assay in HEK293 cells - 24 hour (AID 1224886); further: top concentration of the series differs between compounds; nearly all actives have a fitted effect of over 50% in size
Method in brief: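 Luminescence generated by NanoLuc from substrate produced by living HEK293 cells served as the viability signal. Each value reflects the reading at its stated time point during continuous 40 h compound exposure at 37 C.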

[2] = qHTS RealTime-Glo MT Cell Viability Assay in HEK293 cells - 8 hour (AID 1224887); further: top concentration of the series differs between compounds; nearly all actives have a fitted effect of over 50% in size
Method in brief: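 HEK293 cells mixed with RealTime-Glo reagents (NanoLuc plus cell-permeant prosubstrate) at 600 cells/well, preincubated 5 h at 37 C/5% CO2, then given 23 nL compound in DMSO. Nonlytic luminescence from viable cells was read at 0, 8, 16, 24, 32 and 40 h.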

[3] = A CellTox Green Cytotoxicity Assay to monitor cytotoxicity in HEK293 cells - 16 hour (AID 1224888); further: nearly all actives have a fitted effect of over 35% in size
Method in brief: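 HEK293 cells premixed with CellTox Green dye were seeded at 600 cells/well and left 5 h at 37 C/5% CO2 before pin transfer of 23 nL compound in DMSO. Fluorescence from dye bound to dead-cell DNA was read during 40 h treatment.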

[4] = qHTS RealTime-Glo MT Cell Viability Assay in HepG2 cells - 0 hour (AID 1224889); further: nearly all actives have a fitted effect of over 50% in size
Method in brief: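 Tox21 10K library screened in qHTS format on HepG2 cells carrying RealTime-Glo reagents. Compounds were added after a 5 h preincubation, and the luminescent signal from continuous culture was measured repeatedly during 40 h treatment.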

[5] = A CellTox Green Cytotoxicity Assay to monitor cytotoxicity in HepG2 cells - 8 hour (AID 1224890); further: nearly all actives have a fitted effect of over 45% in size
Method in brief: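 HepG2 cells were seeded together with the CellTox Green dye at 600 cells/well, left 5 h at 37 C/5% CO2, then given compounds in DMSO. Fluorescence from dye bound to dead-cell DNA was read repeatedly over 40 h of treatment at 37 C.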

[6] = qHTS assay to identify small molecule antagonists of the estrogen receptor alpha (ER-alpha) signaling pathway using the BG1 cell line in the presence of 0.1 nM 17-beta-estradiol - cell viability counter screen (AID 1259241); further: nearly all actives have a fitted effect of over 40% in size
Method in brief: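 In this screen, hormone-deprived VM7Luc4E2 cells were seeded at 4,000 per well, dosed with compound and 0.1 nM estradiol final, and incubated 22 hr at 37C and 5% CO2; fluorogenic live-cell protease signal reported viability.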

[7] = qHTS assay to identify small molecule antagonists of the androgen receptor (AR) signaling pathway using the MDA cell line in the presence of 0.5 nM R1881 - cell viability counter screen (AID 1259242); further: nearly all actives have a fitted effect of over 45% in size
Method in brief: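 MDA-kb2 cells (human breast carcinoma, stably carrying MMTV-luciferase reporter) were exposed to compounds with 0.5 nM R1881 (final) for 16 hr at 37C, 0% CO2; viability then read as live-cell protease fluorescence (CellTiter-Fluor, 30 min) in the same wells.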

[8] = target: Estrogen receptor (Homo sapiens) (UniProt P03372); assay: qHTS assay to identify small molecule antagonists of the estrogen receptor alpha (ER-alpha) signaling pathway using the BG1 cell line in the presence of 0.1 nM 17-beta-estradiol (AID 1259244); further: nearly all actives have a fitted effect of over 50% in size
Method in brief: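 VM7Luc4E2 cells (endogenous full-length ER-alpha, stable 4xERE-luciferase) were grown 5 days in phenol red-free medium with charcoal-stripped FBS, then exposed 22 h at 37C to compounds plus 0.1 nM (final) 17beta-estradiol; ONE-Glo luminescence read-out.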

[9] = qHTS assay to identify small molecule HDAC inhibitors (AID 1259364); further: top concentration of the series differs between compounds; nearly all actives have a fitted effect of over 45% in size
Method in brief: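 Wild-type HCT-116 cells were plated overnight, exposed to compounds for 2 h at 37 °C, then given HDAC-Glo class I/II luminogenic reagent for 30 min at room temperature before luminescence was read.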

[10] = qHTS assay to identify small molecule HDAC inhibitors - cell viability counter screen (AID 1259365)
Method in brief: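 Measured quantity is CellTiter-Glo luminescence from wild-type HCT-116 cells after compound incubation of 2hr at 37C, 5% CO2; reagent developed 30min at room temperature.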

[11] = qHTS assay to identify small molecule agonists of the sonic hedgehog signaling (Shh) pathway - cell viability counter screen (AID 1259366); further: nearly all actives have a fitted effect of over 50% in size
Method in brief: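 In quantitative high-throughput format, 3T3 Gli1-Luc cells were exposed to compounds for 24hr and multiplexed for viability using CellTiter-Fluor, incubated 1hr at 37C before the fluorescence read.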

[12] = qHTS assay to identify small molecule antagonists of the sonic hedgehog signaling (Shh) pathway - cell viability counter screen (AID 1259367); further: nearly all actives have a fitted effect of over 55% in size
Method in brief: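 NIH/3T3-derived Gli1-Luc reporter cells, 2,000/well, plated 4 hr before compound addition, then stimulated with conditioned medium for 24 hr at 37C. Viability measured in the same wells by CellTiter-Fluor fluorescence, reagent added at 23 hr for 1 hr.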

[13] = qHTS assay to identify small molecule agonists of the sonic hedgehog signaling (Shh) pathway (AID 1259368; calls by dose curve; further: series mostly up to about 92 µM; nearly all actives have a fitted effect of over 15% in size)
Method in brief: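 NIH/3T3-derived 3T3Gli1-Luc cells carrying a stably integrated Gli1 response element–firefly luciferase reporter were plated, left 4 hr at 37 C, then given compounds in DMSO for 24 hr. Luminescence was read 30 min after adding luciferase reagent.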

[14] = qHTS assay to identify small molecule antagonists of the sonic hedgehog signaling (Shh) pathway (AID 1259369; calls by dose curve; further: nearly all actives have a fitted effect of over 45% in size)
Method in brief: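 NIH/3T3-derived 3T3Gli1-Luc cells with stably integrated Gli1-Luc reporter were preincubated 4hr at 37 C, then given compounds in DMSO plus Shh conditioned medium and incubated 24hr. Firefly luciferase luminescence read after 30min reagent at room temperature.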

[15] = target: Estrogen receptor beta (Homo sapiens) (UniProt Q92731); assay: qHTS assay to identify small molecule agonists of the estrogen receptor beta (ER-beta) signaling pathway (AID 1259377; active means well fitted activation curve with a large enough effect in the signal ratio in the repeat runs, not every such curve was filed as active; the % refers to the signal ratio)
Method in brief: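 Reporter cells (HEK293T, ER-beta-UAS-bla) receive compounds or DMSO after a 6 hr pre-incubation. They then incubate 16 hr at 37C/5% CO2, and fluorescence from LiveBLAzer B/G substrate is measured after 2 hours at room temperature.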

[16] = target: Estrogen receptor beta (Homo sapiens) (UniProt Q92731); assay: qHTS assay to identify small molecule antagonists of the estrogen receptor beta (ER-beta) signaling pathway (AID 1259378; active means well fitted inhibition curve with a large enough effect in the signal ratio in the repeat runs, not every such curve was filed as active; the % refers to the signal ratio)
Method in brief: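 ER-beta-UAS-bla HEK293T cells in 2% charcoal-stripped FBS medium treated with compound plus 1nM final 17-beta-estradiol for 16 hr at 37C. Beta-lactamase reporter read by FRET substrate fluorescence after 2 hours at room temperature.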

[17] = qHTS assay to identify small molecule agonists of the androgen receptor (AR) signaling pathway in the presence of an antagonist - cell viability counter screen (AID 1259379); further: series mostly up to about 92 µM; nearly all actives have a fitted effect of over 25% in size
Method in brief: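 MDA-kb2 human breast carcinoma cells (stable MMTV-luciferase, AR/GR responsive) were seeded 3,000 cells/well, pre-incubated 5 hr at 37C without CO2, then given 3.0uM nilutamide and compounds at 15 concentrations for 16 hr. Viability was read by CellTiter-Fluor fluorescence.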

[18] = qHTS assay to identify small molecule agonists of the estrogen receptor beta (ER-beta) signaling pathway - cell viability counter screen (AID 1259380); further: nearly all actives have a fitted effect of over 30% in size
Method in brief: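 ER-beta-UAS-bla HEK293T cells in medium with 2% charcoal-stripped FBS were preincubated 6 hr at 37C, dosed with compound in DMSO for 16 hr, then after the bla read, CellTiter-Glo was added for 30 min at room temperature; luminescence recorded.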

Measured: Potency

Chain of Estrogen receptor beta (Homo sapiens) (Q92731 whole entry, looked up): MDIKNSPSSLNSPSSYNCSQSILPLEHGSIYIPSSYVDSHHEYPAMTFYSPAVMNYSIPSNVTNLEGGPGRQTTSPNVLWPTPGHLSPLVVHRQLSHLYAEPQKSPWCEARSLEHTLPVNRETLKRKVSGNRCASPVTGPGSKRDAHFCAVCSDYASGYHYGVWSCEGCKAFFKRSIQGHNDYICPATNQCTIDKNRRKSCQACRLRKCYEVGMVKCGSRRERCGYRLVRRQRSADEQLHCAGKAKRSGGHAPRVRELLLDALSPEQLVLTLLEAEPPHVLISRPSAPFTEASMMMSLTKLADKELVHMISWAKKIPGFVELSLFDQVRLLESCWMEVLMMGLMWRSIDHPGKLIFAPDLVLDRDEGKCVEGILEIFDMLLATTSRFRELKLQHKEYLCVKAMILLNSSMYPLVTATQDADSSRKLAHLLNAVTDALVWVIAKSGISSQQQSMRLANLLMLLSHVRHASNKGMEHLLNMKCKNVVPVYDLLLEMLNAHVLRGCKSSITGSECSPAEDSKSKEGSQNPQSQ
Chain of Estrogen receptor (Homo sapiens) (P03372 whole entry, looked up): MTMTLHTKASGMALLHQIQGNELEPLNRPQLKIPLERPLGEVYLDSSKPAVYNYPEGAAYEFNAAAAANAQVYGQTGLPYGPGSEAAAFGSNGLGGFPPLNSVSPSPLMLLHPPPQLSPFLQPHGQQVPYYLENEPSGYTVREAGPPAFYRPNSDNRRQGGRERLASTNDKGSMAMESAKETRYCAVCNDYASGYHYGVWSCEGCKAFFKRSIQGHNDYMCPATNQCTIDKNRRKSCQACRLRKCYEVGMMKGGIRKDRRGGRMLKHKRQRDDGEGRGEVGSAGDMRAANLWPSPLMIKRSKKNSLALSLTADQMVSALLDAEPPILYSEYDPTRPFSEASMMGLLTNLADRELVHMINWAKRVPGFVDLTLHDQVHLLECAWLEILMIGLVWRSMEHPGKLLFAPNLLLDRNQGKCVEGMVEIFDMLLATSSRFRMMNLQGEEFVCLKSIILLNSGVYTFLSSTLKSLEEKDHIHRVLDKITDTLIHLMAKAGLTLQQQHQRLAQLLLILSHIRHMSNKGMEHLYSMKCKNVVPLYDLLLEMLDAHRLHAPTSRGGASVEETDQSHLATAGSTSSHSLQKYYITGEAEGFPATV

CC(C)(C)NCCO
inactive: all assays above

CCCCCCCCCCCCOC(C)=O
inactive: all assays above

CCOC(=O)C(=O)c1csc(NC=O)n1
not listed: [14] | [16]
inactive: all other assays above

Cc1nc(C)nc(N2C[C@@H](C)N(c3ccnc([C@@H](C)O)n3)[C@@H](C)C2)n1
not listed: [15] | [16] | [18]
inactive: all other assays above

OCCCCCCCl
not listed: [11] | [14]
inactive: all other assays above

CCN(CCC#N)c1ccccc1
not listed: [16] | [18]
inactive: all other assays above

CC1=CC[C@H](CC=O)C1(C)C
not listed: [16]
inactive: all other assays above

CCCCC(=O)N(C)C
not listed: [15] | [18]
inactive: all other assays above

N#CCCOCCOCCC#N
inactive: all assays above

CCOC(=O)C(C)(C)C
not listed: [16]
inactive: all other assays above

C=CC(C)(O)CC/C=C(\C)CC (stereo not given)
inactive: all assays above

CCOC(=O)CC#N
not listed: [11]
inactive: all other assays above

CCCCCCCCCCCCC1CO1 (stereo not given)
inactive: all assays above

CN(C)CCOCCN(C)CCO
not listed: [15] | [16] | [18]
inactive: all other assays above
